M1 PAM = positive allosteric modulators of human M1 muscarinic receptor. P11229. CHO-K1 hM1, Fluo-8 calcium fluorescence, ACh EC20; 0% = ACh EC20, 100% = maximal ACh. activation, % at 3 µM. 360,000 compounds, 0.088% hits; in the data active = activation above about 19%, passing the limit was not always enough
Target sequence (P11229 whole entry, looked up): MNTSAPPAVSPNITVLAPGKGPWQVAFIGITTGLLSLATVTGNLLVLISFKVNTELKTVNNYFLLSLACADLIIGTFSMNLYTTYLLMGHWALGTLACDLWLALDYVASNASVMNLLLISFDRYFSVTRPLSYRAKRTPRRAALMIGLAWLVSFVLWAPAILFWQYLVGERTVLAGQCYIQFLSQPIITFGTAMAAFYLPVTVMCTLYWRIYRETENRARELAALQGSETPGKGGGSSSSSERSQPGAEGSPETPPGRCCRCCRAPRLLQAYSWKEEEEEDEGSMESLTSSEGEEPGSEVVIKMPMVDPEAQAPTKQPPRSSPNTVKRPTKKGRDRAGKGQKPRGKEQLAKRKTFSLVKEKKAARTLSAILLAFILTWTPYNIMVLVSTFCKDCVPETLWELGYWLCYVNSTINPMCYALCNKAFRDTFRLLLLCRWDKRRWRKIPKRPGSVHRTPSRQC
CHO-K1 Ca antag = counter-screen for M1 antagonists: effect in parental CHO-K1 cells. inhibition, % at 3 µM. AID 602250. 360,000 compounds, 0.6% hits. ATP-induced calcium, Fluo-8 fluorescence;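 active = inhibition above a per-plate cutoff, the plate's mean sample inhibition plus 3 SD, cut at about 24% in these data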
CHO-K1 Ca ag = counter-screen for M1 agonists: effect in parental CHO-K1 cells. AID 602248. 360,000 compounds, 0.48% hits. activation, % at 3 µM. Fluo-8 calcium fluorescence; scaled to maximal ATP response, vehicle zero; in the data active = activation above about 15%;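 also: untransfected CHO-K1 host cells lacking M1 receptor as counterscreen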
CHRM1 agonist = human M1 muscarinic receptor agonism. P11229. CHO-K1 hM1, Fluo-8 calcium fluorescence, agonist mode; 0% DMSO, 100% acetylcholine EC100. activation, % at 3 µM. 360,000 compounds, 0.33% hits. AID 588814;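 active = activation above the run's mean compound activation plus 3 SD, cut at about 16% in these data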;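 also: peak over basal fluorescence ratio within a 140 s kinetic read after compound addition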
CHRM1 antagonist = antagonists of human M1 muscarinic receptor | CHO-K1 hM1, Fluo-8 calcium fluorescence, ACh EC80 antagonist | 360,000 compounds, 1.3% hits | P11229 | inhibition, % at 3 µM;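 active = percent inhibition above its own plate's cutoff, namely the mean of that plate's compound wells plus 3 SD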;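 also: peak over basal fluorescence ratio during 140 s after agonist addition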
CHO-K1 Ca PAM = counter-screen for M1 PAMs: effect in parental CHO-K1 cells. AID 602247. activation, % at 3 µM. ATP EC20, Fluo-8 calcium fluorescence; 0% at ATP EC20, 100% at ATP max. 360,000 compounds, 0.02% hits;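 active = activation above the run cutoff, the mean activation of all test compounds plus 3 SD, cut at about 40% in these data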;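 also: peak over basal fluorescence ratio in a 140 s read after ATP addition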
Hits are given with their value; - = inactive. Rows were chosen to be rich in hits. Some 2.3% of all compounds tested hit in one or more screens of this group.

SMILES	M1 PAM	CHO-K1 Ca antag	CHO-K1 Ca ag	CHRM1 agonist	CHRM1 antagonist	CHO-K1 Ca PAM
O=C(NCc1ccccn1)c1ccccc1OCc1ccc(F)cc1	-	-	-	-	-	-
O=C(CCc1ccccc1)N1CCN(S(=O)(=O)c2cccs2)CC1	-	-	-	-	-	-
COc1ccc(C(C(=O)OCCN(C)C)c2ccccc2)cc1 (configuration not stated)	-	-	-	-	78	-
O=C(NCCN1CCCCC1)c1ccco1	-	-	-	-	-	-
COc1ccc(C2CC(=O)C=C(O)C2)cc1 (configuration not stated)	-	-	-	-	-	-
COc1ccc(C(CNC(=O)c2cccc(S(=O)(=O)Nc3ccc(F)cc3)c2)N2CCCC2)cc1 (configuration not stated)	-	-	-	-	-	-
Nc1ncnc2c1ncn2[C@@H]1O[C@H](CNCc2ccccc2OCC(=O)N2CCCCC2)[C@@H](O)[C@H]1O	-	-	-	-	-	-
C=CCNC(=O)c1oc2ccc(S(=O)(=O)N3CCC4(CC3)OCCO4)cc2c1C	-	-	-	-	-	-
CN(C1CCCCC1)S(=O)(=O)c1ccc(S(=O)(=O)N2CCCC2)cc1	-	-	-	-	32.4	-
O=C(CCc1ccccc1)NC(NC(=S)Nc1ccc(Cl)cc1)C(Cl)(Cl)Cl (configuration not stated)	-	-	-	-	23.5	-
COc1ccc(/C=C2\CCCC3C2=NN(C(=O)c2scnc2C)C3c2ccc(OC)c(OC)c2)cc1OC (configuration not stated)	-	-	19	-	-	-
COc1ccccc1C(=O)Nc1nc(-c2ccc(S(=O)(=O)N3CCOCC3)cc2)cs1	-	-	-	-	57	-
Cc1ccc(-c2cc(C(=O)N3CCN(c4ncccn4)CC3)c3ccccc3n2)cc1	-	-	-	-	31	-
O=C(COC(=O)c1cc(-c2cccc(Br)c2)nc2ccccc12)NCC1CCCO1 (configuration not stated)	-	28	-	-	-	-
CCOC(=O)Cn1c(-c2ccccc2)cc(SC)c(C#N)c1=O	-	-	-	-	51.7	-
COC(=O)c1sccc1NC(=O)CC1NCCNC1=O (configuration not stated)	-	-	-	-	-	-
O=C(NCc1ccccc1)c1ccc(CN2CCOCC2)cc1	-	-	-	-	-	-
CN1C(=S)SC(C)(NO)C1(C)C (configuration not stated)	26	-	-	-	-	-
COCc1cccc(-c2csc(C(C)(NC(C)=O)c3ccc(OC)cc3)n2)c1 (configuration not stated)	-	-	-	-	-	-
COC(=O)CCCC(=O)N1CCCC(CNS(=O)(=O)c2ccc(OC)cc2)C1 (configuration not stated)	-	-	-	-	-	-
CCCCCC1CC(=O)NC1(C(=O)OCC)C(=O)OCC (configuration not stated)	-	-	-	-	40.0	-
CCc1ccccc1Oc1ccc(S(=O)(=O)N2CCN(C)CC2)cn1	-	-	-	-	-	-
CCOc1ccc(Cl)cc1-c1cc(C(=O)Nc2ccc(C(C)C)cc2)[nH]n1	-	-	-	-	-	-
CC(=O)N1CCc2c(sc(NC(=O)C3CCN(S(=O)(=O)c4cccs4)CC3)c2C(N)=O)C1	-	-	-	-	-	-
COCCN1C(=O)/C(=C/c2ccc(N3CCCC3)cc2C)SC1=S	-	-	-	-	31.2	-
SMILES	M1 PAM	CHO-K1 Ca antag	CHO-K1 Ca ag	CHRM1 agonist	CHRM1 antagonist	CHO-K1 Ca PAM
CC(C)CCN1CCN(Cc2nc3ccccc3s2)CC1CCO (configuration not stated)	-	-	-	-	-	-
CN(C)C(=O)CSc1nnc(-c2cc(-c3cccs3)nc3ccccc23)o1	-	27	-	-	-	-
CCN(CC)c1cc2c(c3c1ccn3C)C1CCC2C1 (configuration not stated)	-	24.9	-	-	-	-
COc1ccc(C(C)(NC(C)=O)c2nc(/C=C/c3ccccc3)cs2)cc1 (configuration not stated)	-	32	-	-	-	-
O=C1CCC/C(=N\NC(=O)c2ccc(CSc3cccc4cccnc34)cc2)C1	-	-	-	20	-	-
COc1ccc(-c2csc(NC(=O)[C@H](C)N3C(=O)C4CC=CCC4C3=O)n2)cc1OC (some centres not stated)	-	-	-	-	-	-
CC(O/N=C(\N)c1ccccc1)C(=O)Nc1cccc(C(F)(F)F)c1 (configuration not stated)	-	-	-	-	-	-
CCCC(=O)OCC(=O)Nc1ccc([N+](=O)[O-])cc1C#N	-	25.8	-	-	-	-
COc1ccc2oc(=O)c(C(=O)C[n+]3cccc(C)c3)cc2c1	-	-	-	-	31.8	-
COc1ccccc1CNC(=O)c1cc(-c2cc(F)ccc2OC(C)C)n[nH]1	-	-	-	-	-	-
CCN1CCN(CCNC(=O)c2ccc(/C=C3\Sc4ccccc4N(Cc4ccccc4F)C3=O)cc2)CC1	-	-	-	-	47	-
Cc1cc(C)c2c(CN3CCN(Cc4ccc5c(c4)OCO5)CC3)cc(=O)oc2c1	-	-	-	-	32.6	-
COCc1nc2ccccc2n1CCc1ccccc1	-	26.4	-	-	-	-
O=C(NC(=S)Nc1ccc(S(=O)(=O)Nc2nccs2)cc1)C1CC1	-	-	-	-	-	-
COc1ccc(NC(=S)N(CCCN2CCCC2)Cc2ccco2)cc1	-	-	-	-	36	-
CN(C)c1cc[n+](CC(=O)Nc2ccc(Oc3ccccc3)cc2)cc1	-	-	-	-	63.6	-
CC1CCC2(CC1)NC(=O)N(CC(=O)c1ccc(Cl)s1)C2=O (configuration not stated)	-	-	-	-	-	-
CCc1nn(CC(=O)NCCCN2CCN(CC)CC2)c(=O)c2cc3occc3n12	24.0	-	-	-	-	-
CCc1ccc([C@@H]2C[C@H]3CN(Cc4ccccc4OC)C(=O)[C@]34CCCN24)cc1	-	-	-	-	47.1	-
CCN1CCN(c2ccc(NC(=O)c3ccc(Cl)c(N4CCCC4=O)c3)cc2)CC1	-	-	-	-	23.4	-
O=C1NC(=S)N/C1=C\c1ccccc1OCc1ccc(C(=O)O)cc1	-	-	-	34.0	-	-
Cn1c(CCn2ccccc2=O)nc2cc(NC(=O)COc3ccccc3)ccc21	-	-	-	-	-	-
COC(=O)C1=CN(C2CC2)C=C(C(=O)OC)C1c1ccc(C(=O)OC)cc1	-	-	-	-	34.2	-
Cc1ccccc1/C=C/C1=NCCN1	-	-	-	-	-	-
CC1=NN(c2ccccc2)C(c2ccco2)C1 (configuration not stated)	-	-	-	-	-	-
CC(=O)Nc1sc2c(c1C(c1ccccc1Cl)N1CCN(CCO)CC1)CCCC2 (configuration not stated)	-	-	-	-	45	-
CCOC(=O)[C@H]1[C@H]2COc3cc(OC)ccc3[C@@H]2N2C(=O)N(c3cccc(F)c3)C(=O)[C@@]12C	-	-	-	-	-	-

Screening data as filed in PubChem BioAssay.
